LASV entry inh = Lassa virus entry inhibition. Lassa virus pseudotyped entry inhibition, cell-based qHTS. Potency, µM (highest dose often 49.2 µM), inactives show top-dose activity change, negative = inhibition, usual class: inhibitors. 4.1% of 18,000 active
MARV entry inh = inhibitors of Marburg virus binding or entry into cells; Marburg virus pseudotype entry/binding inhibition, cell-based; Potency, µM (titrated, usually from 49.2 µM), without a hit: at the top dose activity change, negative = inhibition, most hits filed as inhibitors; 6.5% of 18,000 active; AID 720532
* hit, by the source's call; ? = inconclusive; / = no result shown; ! = not confirmed by another sample; [ ] = dose if it differs, or a comment. The list is not random: actives were taken first. Their share in the collection is about 8%. Calls follow the shape of the full dose curve; tested in HEK293 cells. % is scaled to controls: 0 for no effect and ±100 for the full control effect; potency is read from the fitted curve at half-maximal effect.

SMILES	LASV entry inh	MARV entry inh
CSc1ncnc2c1ncn2C1OC(CO)C(O)C1O (stereo unspecified)	0.35µM*	0.5µM*
C[C@@H]1CC([C@H](O)CC2CC(=O)NC(=O)C2)C(=O)[C@@H](C)C1 (stereo partly specified)	1µM*	?
CC1(C)CN(Cc2ccccc2)C(=O)[C@@H]1CC(=O)Nc1ccccc1	/	16%
C[C@@]1(C(=O)O)NCCc2cc(O)c(O)cc21	-17%	8.9µM*
CCN(CC)CCOc1ccc(-c2nc3cc(Cl)ccc3s2)cc1	?	13µM*
CCc1cccc(N(C)C(N)=Nc2cccc3ccccc23)c1	?	28µM*
Cc1cc(N)c2ccccc2[n+]1CCCCCCCCCC[n+]1c(C)cc(N)c2ccccc21	28µM*	?
CN(C)c1ccc(-c2nc(N(C)Cc3ccco3)c3ccccc3n2)cc1	29%	?
NC(=O)c1cccc(Nc2nccc(Nc3cccc4[nH]ncc34)n2)c1	-16%	?
CC[C@]1(O)CC2CN(CCc3c([nH]c4ccccc34)[C@@](C(=O)OC)(c3cc4c(cc3OC)N(C)[C@H]3[C@@](O)(C(N)=O)[C@H](O)[C@]5(CC)C=CCN6CC[C@]43[C@@H]65)C2)C1 (stereo partly specified)	-34%	?
C[C@H]1[C@H](N=[N+]=[N-])[C@H](O)CCO[C@@H]1c1ccccc1	8%[8.59 µM]	13%[8.59 µM]
CN(C)[C@@H]1C(=O)C(C(N)=O)=C(O)[C@@]2(O)C(=O)C3=C(O)c4c(O)cccc4[C@@](C)(O)[C@H]3[C@H](O)[C@@H]12	-23%	?
Cc1ccccc1CNc1ncnc2c1ncn2[C@@H]1O[C@H](CO)[C@@H](O)[C@H]1O	-4%	25%
CCCNC(=O)N1C2=NC(C(=O)OC)=C(C(=O)OC)[C@@H]3N(C)c4ccccc4[C@]23C[C@H]1C(=O)OC	-6%[8.59 µM]	7%[8.59 µM]
Fc1ccc(-c2nn3ccccc3c2-c2ccncc2)cc1	-15%	?
CCNC(C)Cc1cccc(C(F)(F)F)c1 (stereo unspecified)	2%	11%
C=C1C(=O)O[C@@H]2C3OC3(C)CC/C=C(\C)CC[C@@H]12 (stereo partly specified)	-22%	-16%
CC[C@@H](C(=O)[C@@H](C)[C@@H](O)[C@H](C)CCc1ccc(C)c(O)c1C(=O)O)C1O[C@](CC)(C2CC[C@](O)(CC)[C@H](C)O2)C[C@@H]1C (stereo partly specified)	7.1µM*	?
COc1cc(=O)n2c(c1C(=O)N(C)Cc1nonc1C)CCN(Cc1cc(F)ccc1F)CC2	-27%	-8%
C[C@@H]1N[S+](=O)([O-])c2cccc(Cl)c2O[C@H]1c1ccccc1	?	33%
CCCCCCCCCCCCSCCOCCO	-13%	18%
C=CCCN1C=C(C(=O)OCC)C(c2ccccc2)NC1=O (stereo unspecified)	34%[8.59 µM]	?
CC1(C)CC(n2cnc(-c3ccc(F)cc3)c2-c2ccnc(N)n2)CC(C)(C)N1	27%	?
CC(CCN1CCCc2nc(C)c(C)cc21)=NOC[C@@H](O)[C@H]1O[C@@H]2OC(C)(C)O[C@H]2[C@@H]1O	35%[8.59 µM]	-8%[8.59 µM]
CC1CC2CCC(O2)C(C)C(=O)OC(C)CC2CCC(O2)C(C)C(=O)OC(C)CC2CCC(O2)C(C)C(=O)OC(C)CC2CCC(O2)C(C)C(=O)O1 (stereo unspecified)	1µM*	5µM*
SMILES	LASV entry inh	MARV entry inh
CN(Cc1cnc2ccccn12)C1CCN(c2cccc(NC(=O)c3cccnc3)c2)CC1	-7%	-14%
C=CCN1c2ccccc2[C@]23CCC(=O)N(CCc4ccccn4)C2=NC(C(=O)OC)=C(C(=O)OC)[C@H]13	14%[8.59 µM]	4%[8.59 µM]
CCCCCC(=O)N1C[C@H](n2cc(C3CC3)nn2)[C@@H](O)C[C@H]1c1ccc(C)cc1	8%	11%
CC(C)NCC(O)c1ccc(O)c(O)c1 (stereo unspecified)	5%	-16%
COC(=O)[C@H](C)N1CC=CCOc2c(Cl)cc(Cl)cc2[S+]1(=O)[O-]	-20%	-18%
COc1cc(C)c(Cc2cnc(N)nc2N)cc1OC	-11%	24%
COc1cc(C)c(NC(=O)CN(C)C)cc1Nc1nc(Nc2cccc(F)c2C(N)=O)c2cc[nH]c2n1	?	0.79µM*
Oc1ccc(Cl)cc1CN1CCOc2c(O)cc(-c3nc4ccccc4s3)cc2C1	1.6µM*	-17%
COc1ccccc1N1CCN(CCCCNC(=O)c2ccc(-c3ccc(C(C)=O)cc3)cc2)CC1	11%	?
COc1cc(O)c(C(C)=O)c(OC)c1	5.6µM*	8.9µM*
CCN1C(=O)[C@@H]2[C@H]3[C@H](O)[C@H](O)CC(=NOC[C@@H](O)COCc4ccco4)[C@@H]3CC[C@H]2C1=O	1%[8.59 µM]	-22%[8.59 µM]
COC(=O)[C@H]1C[C@@]2(CC=C(C)C)C(=O)[C@@](CC=C(C)C)(C(=O)C(C(=O)c3ccccc3)=C2OC)C1(C)C	-3%[8.59 µM]	-31%[8.59 µM]
CC12CC3CC(C)(C1)CC(N)(C3)C2	35µM*!	-11%
O=[S+]1([O-])C[C@@H](N2CCN(CCO)CC2)[C@@H](COCc2ccccc2)N1	-16%	-10%
CCC1OC(=O)C[C@@H](O)[C@H](C)[C@@H](O[C@@H]2O[C@H](C)C[C@H](N(C)C)[C@H]2O)[C@@H](CC=O)C[C@@H](C)C(=O)/C=C/[C@]2(C)OC2C1C (stereo partly specified)	25µM*	8.9µM*
CC(C)c1cc(/C=C(\C#N)C(=O)NCCCc2ccccc2)cc(C(C)C)c1O	25µM*	?
Cc1nnc(-c2ccc(C)c(-c3ccc(C(=O)NCc4ccc(Cl)cc4)cc3)c2)o1	/	2.8µM*
O=C1NC(=S)NC(=O)C1C(=O)Nc1ccccc1	-5%	10%
C[C@]12CC[C@H](O)C[C@H]1CC[C@@H]1[C@@H]2CC[C@]2(C)[C@@H](c3ccc(=O)oc3)C[C@H]3O[C@]132	2.8µM*	2.5µM*
CN1[C@@H](C[C@@H](O)c2ccccc2)CCC[C@@H]1C[C@H](O)c1ccccc1	8%[17.8 µM]	?
CN(C)Cc1c[nH]c2ccccc12	-2%	6%
CN1C=CC(=O)[C@@H](O)[C@@H]1c1ccccc1Br	20%	5%
Oc1cc2c(cc1O)[C@H]1c3ccc(O)c(O)c3OC[C@@]1(O)C2	-14%	?
NC[C@@H]1O[C@H](O[C@H]2[C@@H](O)[C@H](O[C@@H]3[C@@H](O)[C@H](N)C[C@H](N)[C@H]3O[C@H]3O[C@H](CN)[C@@H](O)[C@H](O)[C@H]3N)O[C@@H]2CO)[C@H](N)[C@@H](O)[C@@H]1O	-5%	8%
CC(C)C[C@H]1COc2cc(F)ccc2S(=O)(=O)N1	?	-21%
SMILES	LASV entry inh	MARV entry inh
CC[C@@]1([C@@H]2O[C@@H]([C@H]3O[C@@](O)(CO)[C@H](C)C[C@@H]3C)C[C@@H]2C)CC[C@H]([C@]2(C)CC[C@]3(C[C@H](O)[C@@H](C)[C@@H]([C@@H](C)[C@@H](OC)C(C)C(=O)O)O3)O2)O1 (stereo partly specified)	0.45µM*	0.28µM*
C=C(CO[C@@H]1C=C[C@@H](c2ccccc2)O[C@@H]1COC)c1ccccc1	9%[8.59 µM]	-4%[8.59 µM]
CC(C)(C)c1cc(/C=C(\C#N)C(N)=S)cc(C(C)(C)C)c1O	28µM*	4.5µM*
C=CC(C)(C)c1c2c(c(O)c3c(=O)c4ccc(O)c(O)c4oc13)C=CC(C)(C)O2	?	20µM*
COC1C(O)CC(=O)OC(C)C/C=C/C=C/[C@@H](OC2CCC(N(C)C)C(C)O2)C(C)C[C@@H](CC=O)[C@@H]1O[C@H]1OC(C)[C@H](O[C@@H]2C[C@@](C)(O)C(O)C(C)O2)C(N(C)C)C1O (stereo partly specified)	-20%	6.3µM*
OC[C@H]1O[C@H](C#Cc2ccccc2)C=C[C@@H]1O	0%[8.59 µM]	2%[8.59 µM]
COC(=O)C1=C(C(=O)OC)[C@@H]2N(Cc3ccccc3)c3ccccc3[C@@]23CCC(=O)N(CC2CC2)C3=N1	-6%[8.59 µM]	?
Cc1ncc2c(c1CNC(=O)c1ccccc1F)CCN(C(=O)c1[nH]c3ccc(Cl)cc3c1C)C2	10µM*	?
COc1ccc(COC(=O)NN=C2C[C@@H](O)[C@@H](O)[C@@H]3[C@H]4C(=O)N(Cc5ccccc5)C(=O)[C@@H]4CC[C@@H]23)cc1	?	-25%[8.59 µM]
CC(=O)OC1CC2C(C)(C)C(O)CC[C@@]2(C)C2CC[C@@]3(C)C(c4ccoc4)OC(=O)C4O[C@@]43[C@]12C (stereo partly specified)	?	13µM*
O[C@@H](CNC[C@H](O)[C@H]1CCc2cc(F)ccc2O1)[C@@H]1CCc2cc(F)ccc2O1	?	10µM*
